# Source: PubChem (National Center for Advancing Translational Sciences (NCATS))
# Pf Dd2 inh: blocks in vitro growth of P. falciparum Dd2; P. falciparum Dd2 growth, SYBR Green, 72 h; Potency, µM (series often up to 28.9 µM), usual class: inhibitors; actives 4.3% (n = 120,000); active = well fitted inhibition curve with a large enough effect; note: nearly all actives have a fitted effect of over 65% in size
#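 Infected erythrocytes (Dd2, 0.3% parasitemia, 2.5% hematocrit final) are added to compound in RPMI-1640/Albumax II medium, grown 72 h at 37C in low oxygen, then lysed with saponin/Triton-X containing SYBR Green and read by fluorescence.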
# Hits are given with their value; n = inactive; [ ] = remark or other dose. The full list was thinned out, with hits kept by preference.
SMILES,Pf Dd2 inh
Cc1cnc(CC2CCN(C(=O)Nc3ccccc3)C2)n1CC1CC1 (stereo not drawn),n
C[C@@H](NC(=O)C1CC1)c1onc(-c2ccc(Cl)cc2)c1C(=O)O,n
CC(=O)N1CCN(C[C@@H]2C=C(C)[C@H](Cc3nnc(-c4ccccc4F)o3)C[C@H]2C(C)C)CC1,12.6µM
O=C(NC[C@H]1O[C@H](Cc2cc(-c3ccccn3)on2)CC[C@@H]1O)Nc1ccccc1,n
CNC(=O)[C@H]1C[C@H](Oc2cccnc2)CN1C(=O)NCc1ccc(F)cc1,n
O=C(c1nccc2ccccc12)N1CCN(C(=O)N2CC3CC(C2)[C@H]2CCCC(=O)N2C3)CC1 (stereo partly drawn),n
CC(C)C[C@@H]1N[C@H](C(=O)N2CCC(NC(=O)c3ccccc3)CC2)Cc2c[nH]c3cccc1c23,10µM
CN(C)C[C@@H]1CN(C)C[C@H]1NC(=O)c1ccccc1OC(F)(F)F,n
COc1cccc(N2C(=O)NC(=NC3CCCC3)C23CCCN(C(=O)c2ccccc2)C3)c1 (stereo not drawn),n
Cc1nnc(NC(=O)NC2CCN(Cc3ccccc3)CC2)s1,n
O=C([C@@H]1C[C@H](Oc2cccnc2)CN1C(=O)CCc1ccccc1)N1CCOCC1,n
COc1ccc(C(CC(=O)NCc2ccccc2)c2c[nH]c3ccccc23)cc1OC (stereo not drawn),n
Cc1cn2nc(C(=O)N3CCN(C(=O)c4ccco4)CC3)cc2c(N2CCCC2)n1,n
Cc1cc(C)c(Cn2c(=O)n(Cc3ccccc3)c(=O)c3c(C)c(C)sc32)c(C)c1,n
Cc1cc(C)n(CCC(=O)NCC2CCN(c3cc(-c4ccccc4)[nH]n3)CC2)n1,11.2µM
Cc1ccc(CN(C)Cc2cccn2C)cc1,n
CCCCCC(=O)Nc1nc2c(s1)C[C@@H]1[C@](C)(CO)[C@H](O)CC[C@@]1(C)[C@@H]2CC(=O)NCc1cccnc1,n
COCc1nc(CCNC(=O)c2ccc(OC)nc2)no1,n
Cc1ccccc1NC(=O)N1CCC(CCNC(=O)CCCc2ccccc2)CC1,n
CN(C(=O)Cc1cccc(Cl)c1)C1CCCc2ccccc21 (stereo not drawn),14µM
CC(C)NC(=O)N1CCCC1c1nc(CCOCC2CC2)no1 (stereo not drawn),n
COc1cc(F)ccc1-c1ccc2ncn(C3CC3)c(=O)c2n1,n
O=C(Cc1cccs1)Nc1ccc2c(N3CCCCC3)ncnc2c1,5µM
Cc1ccccc1-c1[nH]nc2ncc(-c3ccc(F)cc3)nc12,n
CCCCN(CC)CCCNC(=O)c1cc2c(=O)[nH]c3ccccc3c2n1C,8.9µM
SMILES,Pf Dd2 inh
CCC(=O)Nc1ccc(C2(C(=O)N3CCN(c4ccccc4F)CC3)CCC2)cc1,n
CC(C)[C@]1(O)CN(S(=O)(=O)c2ccc3c(c2)CCC(=O)N3)C[C@H]1C,n
Cc1ccc(CN2CCC(N3CCCNC3=O)CC2)cc1,n
Cc1noc2ccc(-c3ccccc3Oc3ccccc3)nc12,n
Cc1ccccc1CN1CC2(COCC1=O)CN(c1ccccc1)C2,n
COc1ccc(CNC(=O)N2CCC(OC3CCN(S(C)(=O)=O)CC3)CC2)cc1,n
CCc1ccccc1OCC(=O)c1ccc2c(c1)N(CCCC(=O)N1CCOCC1)C(=O)CO2,n
NCc1ccccc1-c1ccc(OC(F)(F)F)cc1,11.2µM
CCCC(NC(C)=O)c1nc(CC(N)=O)nn1-c1ccc(F)cc1F (stereo not drawn),n
O=C1COc2ccc(-c3cccnc3)nc2CN1Cc1ccc(C(F)(F)F)cc1,n
CNc1nccc(N2CCC(CC(=O)NCCCOC(C)C)CC2)n1,n
CC(C)C[C@@H](NC(=O)C1=C[C@@H](NC(=O)CC(C)(C)C)[C@@H](O)[C@H](O)C1)C(N)=O,n
CCOC(=O)C1CCN(c2nc3c(S(=O)(=O)c4ccccc4)nnn3c3ccc(Cl)cc23)CC1,8.9µM
Cc1ccc(-n2ncc(C(=O)NC3CCN(Cc4ccccc4)CC3)c2C2CCN(C(=O)OC(C)(C)C)CC2)cc1C,n
Cc1cccc(NC(=O)Cn2c(=O)n(CC3CCC(C(=O)NCCc4ccccc4)CC3)c(=O)c3ccccc32)c1C (stereo not drawn),n
c1ccc(-c2ccc3ncc(Nc4cccnc4)n3n2)cc1,1.6µM
Cn1cc(CN2C[C@H](C(=O)Nc3cccc(F)c3)C[C@H]2c2cccc(C(F)(F)F)c2)cn1,n
COCC(=O)N[C@H]1C[C@H]2C(=O)NC[C@@H](CCC(=O)N3CCc4ccccc43)N2C1,n
CCC(=O)N1CCCN(CCOC)c2ccccc21,n
O=C(N[C@@H]1CCC[C@@H]1C(=O)N1CCCCC1)c1ccncc1,n
COCCNC(=O)[C@@H]1C[C@@H](O)CN1C1CCN(C(=O)c2cccc(OC)c2)CC1,n
O=C(NCCC1CCN(C(=O)Nc2ccc(F)cc2)CC1)c1cc(F)ccc1F,n
CCc1cccc(-n2c(=O)c3cccnc3n2CC(=O)Nc2c(C)cc(C)cc2C)c1,n
Cc1ccccc1-c1cc(O)c2c(c1)CN(Cc1ccoc1)CCO2,11µM
O=C(Nc1ccccc1)N1CCC2(CC1)C(=O)NCN2Cc1ccc(Cl)cc1,3.2µM
SMILES,Pf Dd2 inh
CCN1CCN(CCNC(=O)CCC[C@H]2NC[C@@H]3C[C@H]2CN(Cc2ccccc2)C3)CC1,n
Cn1nnnc1SCCNCc1ccccc1Cl,n
Cn1ccnc1C(=O)N1CC(F)(F)C[C@H]1c1nc(C2CC2)no1,n
COCCNc1ccc2nnc(-c3cc(C#N)ccn3)n2n1,n
COc1ccc(-n2ncc(C(=O)N3CCN(c4ncccn4)CC3)c2C2CCN(C(=O)OC(C)(C)C)CC2)cc1,n
COc1ccc(N2CCN(C(=O)CC3CCCCN(C)C3=O)CC2)cc1 (stereo not drawn),n
COc1ccc(-c2[nH]ncc2CN2CC[C@H]3CC[C@@H](C2)N3)cc1,n
O=S(=O)(c1ccc(Cl)cc1)N1CCOC[C@H](Oc2ccc(C(F)(F)F)cc2)C1,n
CCOCCn1c(=O)[nH]c2cc(C(=O)NCc3noc(CC)n3)ccc21,n
O=C(CSc1nc2c([nH]c3ccccc32)c(=O)n1-c1ccc(Cl)cc1)NC1CCCCC1,13µM
Cc1ccc(CNC(=O)CN2C(=O)NC(c3ccccc3Cl)C3=C2COC3=O)cc1 (stereo not drawn),n
Cn1ccc2c(C(=O)NCc3cccnc3)nc(-c3ccc(N4CCOCC4)cc3)cc21,n
CCC(Sc1nncn2c1cc1occc12)C(=O)Nc1ccc(C)c(Cl)c1 (stereo not drawn),14.1µM
COc1ccc(C(=O)NCCn2ccn3nc(-c4cc(C)ccc4C)cc3c2=O)c(OC)c1,n
C=CCn1cc(CN2CCC(Oc3ccc4ccccc4c3)(C(=O)O)CC2)cn1,n
COc1cc(OC)cc(C(=O)N2[C@@H]3CC[C@H]2CC(NC(=O)c2ccncc2)C3)c1 (stereo partly drawn),n
CO[C@H]1[C@H](NC(=O)c2ccc(=O)n(C)n2)c2ccccc2C12CCNCC2,n
Cc1noc([C@@H]2CN(C(=O)Cc3c(F)cccc3Cl)C[C@H]2CO)n1,n
COc1ccc(C2(C(=O)N3C[C@@H](Oc4cccnc4)C[C@H]3C(=O)NC3CC3)CC2)cc1,n
